# Reference: PubChem BioAssay AID1259389 (Center for Chemical Genomics, University of Michigan, 2018)
# Out of some 100,000 compounds screened, about 620 (0.62%) were called active. Rule for the calls: active = z-score of 3 or more in at least 2 runs; inactive = the rest. This excerpt belongs to a sample that is enriched for actives.
# Assay: TAR RNA-Tat peptide displacers, HIV-1, primary screen, biochemical, FRET, FAM/TAMRA-labeled Tat (AID 1259389)
# Conditions: HIV-1 TAR RNA, Tat peptide displacement FRET; hits give high values
row,SMILES,z-score
1,CC(C)CNc1oc(-c2ccc(S(=O)(=O)N3CCc4ccccc4C3)cc2)nc1C#N,0.36 (inactive)
2,CC(C)OC(=O)c1ccc(N2CC(O)=C(c3nc4ccccc4n3C)C2=N)cc1,-0.32 (inactive)
3,Cn1cc(NC(=O)Nc2cccc(Cl)c2)c2ccccc2c1=O,-0.05 (inactive)
4,CC1CCCC(NC(=O)C(C)n2ncn3cccc3c2=O)C1C (stereo not given),11 (active)
5,Cc1[nH]c2ccccc2c1C(=O)CN1CCN(C)CC1,1.46 (inactive)
6,Cc1nc2nc(Cc3ccccc3)[nH]n2c(=O)c1C,2.84 (inactive)
7,O=c1c(NC2CCCC2)c(-c2ccc3c(c2)CCCC3)c1=O,-0.58 (inactive)
8,O=C(C1CCN(S(=O)(=O)c2ccc3[nH]c(=O)ccc3c2)CC1)N1CCCC1,0.85 (inactive)
9,CC1=C(C(=O)OCc2ccccc2)C(c2ccc(O)cc2)C2=C(CC(C)(C)CC2=O)N1 (stereo not given),1.82 (inactive)
10,CSc1cccc(NC(=O)CSc2nnc(C)n3c2cc2oc(C)cc23)c1,0.7 (inactive)
11,COc1cccc(Nc2nc(-c3cc(OC)ccc3OC)no2)c1,1.24 (inactive)
12,CC(CNc1c(-c2ccc(Cl)cc2)c(=O)c1=O)c1ccccc1 (stereo not given),-0.61 (inactive)
13,CCOC(=O)N1CCN(c2cc(NCCO)c3c4c(onc24)-c2ccccc2C3=O)CC1,2.61 (inactive)
14,O=C(CSc1ncc(S(=O)(=O)c2ccccc2)c(=O)[nH]1)Nc1cccc(F)c1,-1.01 (inactive)
15,C=CCSc1ncc(Cl)c(C(=O)Nc2c(C(=O)Nc3ccc(OC)cc3)oc3ccccc23)n1,1.45 (inactive)
16,Cc1c2c(c(O)c3c(O)cccc13)C(=O)OC2[C@@H]1C(N(C)C)C(O)=C(C(N)=O)C(=O)[C@H]1O (stereo not given in full),31 (active)
17,COCCNc1c(-c2ccc(Cl)cc2)c(=O)c1=O,0.52 (inactive)
18,Cc1nnc(NC(=O)CN2C(=O)c3cccnc3Sc3ccccc32)s1,1.32 (inactive)
19,COc1ccccc1C1OC(c2cc(C3CC3)nc3ccccc23)=NN1C(C)=O (stereo not given),1.12 (inactive)
20,COC(=O)c1ccc(C2C(C(=O)OC3CCCC3)=C(C)NC3=C2C(=O)CCC3)cc1 (stereo not given),2.05 (inactive)
21,Cc1ccc(S(=O)(=O)Nc2ccc3c(c2)oc(=O)n3C)cc1,1.19 (inactive)
22,O=c1[nH]c(-c2cccc(Cl)c2)nc2c1Cc1cc(F)ccc1O2,1.31 (inactive)
23,CN(C)CCCNc1oc(-c2ccc(S(=O)(=O)N3CCc4ccccc4C3)cc2)nc1C#N,11.4 (active)
24,CC1CCCC(NC(=O)C2(C)Cn3c(cc4occc43)C(=O)N2Cc2ccc3c(c2)OCO3)C1C (stereo not given),6.96 (active)
25,Cc1ccc2occ(C3Nc4cc(C)c(C)cc4NC4=C3C(=O)CC(C)(C)C4)c(=O)c2c1 (stereo not given),0.26 (inactive)
